According to ChEMBL document CHEMBL4513216, “Probing the Open Global Health Chemical Diversity Library for Multistage-Active Starting Points for Next-Generation Antimalarials” (ACS Infect Dis, 2020):
Among all 69,000 compounds or so, about 8,600 (12%) showed an effect of 50% or more. Shown is part of a subset that was picked to be rich in strong results.

These compounds were tested on Plasmodium berghei (assay: Screen against P. berghei liver stage (PbLuc), transformed with Luciferase, at 10uM). Settings: tested at 10 uM.
Assay type: functional, HepG2

How did the INHIBITION turn out when `Cc1cc(NC(=O)CN2CCCC2c2noc(C(C)C)n2)n(C)n1` (stereo not drawn) was run?
Its INHIBITION is 6.81%.

For `O=C(COCC1CCCO1)N(Cc1cccnc1)c1ccc(F)cc1` (stereo not drawn), which INHIBITION is on record?
Its INHIBITION is 53.3%.

With `C[C@@]1(O)CCN(C2CCOCC2)C[C@H]1n1ccc(=O)[nH]c1=O` as the compound, how does the INHIBITION read?
The INHIBITION was 10.95%.

For `CNC(=O)Cc1ccc(NC(=O)NCc2ncc(C)s2)cc1`, which INHIBITION is on record?
The INHIBITION was 64%.

With `CC(C)CCC(=O)Nc1ccc2oc(=O)n(CCN(C)C)c2c1` as the compound, how does the INHIBITION read?
Its INHIBITION is -34.8%.

For `CC(CNS(C)(=O)=O)c1ccc(F)c(F)c1` (stereo not drawn), which INHIBITION is on record?
The INHIBITION was 60.4%.

Which INHIBITION does the source give for `O=C(CC1CN(Cc2ccccc2)CCO1)NC1CCSCC1` (stereo not drawn) here?
The INHIBITION was 35.1%.

Which INHIBITION does the source give for `Cn1ncc2c1NC(=O)CC2c1c(Cl)cccc1Cl` (stereo not drawn) here?
The INHIBITION was 25.1%.

Which INHIBITION does the source give for `CN(C)CCn1c2c(ccc1=O)CC(NC(=O)c1ccsc1)CC2` (stereo not drawn) here?
The INHIBITION was 37.5%.

With `O=C(Cc1ccon1)N1CCN(c2ccc(F)cc2Cl)CC1` as the compound, how does the INHIBITION read?
Its INHIBITION is 50%.

`O=C1CC(c2ccncc2)C2(CCN(C(=O)NC3CC3)CC2)N1` (stereo not drawn) was tested. Which INHIBITION did it give?
Its INHIBITION is 33.4%.

Which INHIBITION does the source give for `c1cc(-c2nnc3sc(CCN4CCCC4)nn23)ccn1` here?
The INHIBITION was 46.1%.

`CNC(=O)CS(=O)(=O)Cc1ccc(OC)c(F)c1` was tested. Which INHIBITION did it give?
Its INHIBITION is 52.2%.

Which INHIBITION does the source give for `CN1CCC(NC(=O)NCc2csc(Br)c2)CC1` here?
Its INHIBITION is 45.9%.

`COc1ccc(CN2CC(O)CN(C(=O)C3CCC3)CC2=O)cc1` (stereo not drawn) was tested. Which INHIBITION did it give?
The INHIBITION was 41.1%.

How did the INHIBITION turn out when `O=C(NCc1cccnc1)N1CCc2ncnc(C3CC3)c2CC1` was run?
Its INHIBITION is -14.3%.

Which INHIBITION does the source give for `O=C(NCCc1ccco1)Nc1cc(C(F)(F)F)c[nH]c1=O` here?
The INHIBITION was 4.8%.

For `CCc1nc2c(c(NC3CC3)n1)CCN(C(=O)N1CCN(C)CC1)CC2`, which INHIBITION is on record?
Its INHIBITION is 7.65%.

How did the INHIBITION turn out when `NC(=O)c1cccc2nc([C@H]3CCN(Cc4ccccn4)C3)[nH]c12` was run?
Its INHIBITION is 66.6%.

With `COCCNc1nc2c(c(N3CCn4nc(C)cc4C3)n1)CCNCC2` as the compound, how does the INHIBITION read?
The INHIBITION was 27.6%.

With `OC1CCN(Cc2c(-c3ccco3)[nH]c3ncccc23)CC1` as the compound, how does the INHIBITION read?
Its INHIBITION is 32.3%.

For `CC(C)(C)n1ncc(NCC(O)c2ccccc2)c(Cl)c1=O` (stereo not drawn), which INHIBITION is on record?
The INHIBITION was 77.7%.

How did the INHIBITION turn out when `Cc1cc(-c2nccs2)nc(C2CCN(Cc3ccncc3)CC2)n1` was run?
Its INHIBITION is 26.7%.

`OCCO[C@H]1C[C@@H](O)C12CCN(Cc1nc(C(F)(F)F)no1)CC2` was tested. Which INHIBITION did it give?
Its INHIBITION is -17.8%.

For `CCOCC1CN(C(=O)c2ccnnc2)Cc2cnn(CC)c21` (stereo not drawn), which INHIBITION is on record?
Its INHIBITION is 5.44%.

For `CCC(O)CN1CCN(C(=O)c2cnc3n[nH]c(C)c3c2)CC1` (stereo not drawn), which INHIBITION is on record?
Its INHIBITION is 12.7%.

`CN(C)C(=O)NCc1cc2n(n1)CCN(CC1[C@H]3CNC[C@@H]13)C2` (stereo partly drawn) was tested. Which INHIBITION did it give?
Its INHIBITION is 43.5%.

How did the INHIBITION turn out when `OC1CCN(c2cnnc3ccccc23)CC1` was run?
Its INHIBITION is 40.2%.

How did the INHIBITION turn out when `CCOc1ccccc1CC(=O)N1CCCC(c2ncc[nH]2)C1` (stereo not drawn) was run?
Its INHIBITION is 19.7%.

For `O=C(CCC1CCCC1)N1CCC(c2cc3ncccc3c(O)n2)CC1`, which INHIBITION is on record?
The INHIBITION was 55.6%.

How did the INHIBITION turn out when `Cc1cccc2[nH]c(COCC(=O)N3CCCn4cncc4C3)nc12` was run?
Its INHIBITION is 22.7%.

With `CC(=O)N1CCN(Cc2ccc(C)o2)CC2(CC(=O)N(C)C2)C1` (stereo not drawn) as the compound, how does the INHIBITION read?
Its INHIBITION is 3.81%.

`CCC(O)CN1CCN(C(=O)c2cccn2Cc2cccnc2)CC1` (stereo not drawn) was tested. Which INHIBITION did it give?
The INHIBITION was 7.12%.

For `CCn1cnnc1CNC(=O)NCC(C(C)C)N1CCC(C)CC1` (stereo not drawn), which INHIBITION is on record?
Its INHIBITION is 37.1%.

For `O=S1(=O)CCC(S(=O)(=O)c2cccc(S(=O)(=O)N3CCCC3)c2)C1` (stereo not drawn), which INHIBITION is on record?
The INHIBITION was 36.3%.

For `CCCn1cc(S(=O)(=O)N[C@H]2CN(CCO)C[C@@H]2C2CC2)cn1`, which INHIBITION is on record?
The INHIBITION was 92.1%.

For `CCCN1CCC2(CC1)CN(C(=O)c1cccnc1)c1ccc(F)cc12`, which INHIBITION is on record?
Its INHIBITION is 26.7%.

How did the INHIBITION turn out when `CCn1cnnc1C1CCN(C(=O)c2ccc3ccccc3n2)CC1` was run?
Its INHIBITION is 26.4%.

With `c1ccc(-c2noc(CN3CCc4cncnc4C3)n2)nc1` as the compound, how does the INHIBITION read?
Its INHIBITION is 72.9%.

Which INHIBITION does the source give for `CCCc1nnsc1C(=O)N1CCN(CC(C)O)CC1` (stereo not drawn) here?
Its INHIBITION is 51.7%.

With `Cc1cc(CN(C)CC2CCCCC2)no1` as the compound, how does the INHIBITION read?
The INHIBITION was 23.1%.

With `Cc1cccc(COc2ccc(NC(=O)C(C)NC(N)=O)c(C)c2)c1` (stereo not drawn) as the compound, how does the INHIBITION read?
The INHIBITION was 61.3%.

Which INHIBITION does the source give for `Cc1oncc1C(=O)NCc1ccnc(OCC(F)(F)F)c1` here?
Its INHIBITION is -6.15%.

Which INHIBITION does the source give for `COCCNC(=O)[C@H]1C[C@@H]2CCN(c3nncs3)C[C@H]2O1` here?
The INHIBITION was 18.5%.

With `CN1CCOC(CNCc2coc(-c3ccc(Cl)cc3)n2)C1` (stereo not drawn) as the compound, how does the INHIBITION read?
The INHIBITION was 33.7%.

How did the INHIBITION turn out when `O=C(NC1CCCC1)c1cc(Sc2ncccn2)ccn1` was run?
The INHIBITION was -48.4%.

Which INHIBITION does the source give for `O=C1O[C@@H]2CN(C3CCOCC3)C[C@@H]2N1CCCc1ccc(F)cc1` here?
Its INHIBITION is 33%.

For `Cc1ccc(C(=O)N2C[C@H]3CCCC(OCc4cccnc4)[C@H]3C2)cn1` (stereo partly drawn), which INHIBITION is on record?
The INHIBITION was 27.6%.

`CC(C)CN1CCCC1c1ccc(C(=O)Nc2cn(C)nn2)s1` (stereo not drawn) was tested. Which INHIBITION did it give?
Its INHIBITION is 47.9%.

With `O=C1NCCN1C1CCCN(Cc2coc(-c3cccs3)n2)C1` (stereo not drawn) as the compound, how does the INHIBITION read?
The INHIBITION was 33.3%.

For `C[C@H]1C[C@H]2CN(C(=O)CCOc3ccccc3)CC[C@H]2O1`, which INHIBITION is on record?
Its INHIBITION is 27.6%.

For `COc1ccccc1CNCc1nn(-c2ccccc2)c2c1CCC2`, which INHIBITION is on record?
Its INHIBITION is 36.8%.

`CC(C)C(C(=O)N1CCCN(Cc2nccn2C)CC1)N1CCCC1` (stereo not drawn) was tested. Which INHIBITION did it give?
Its INHIBITION is 11.6%.
